Assays:
Assay in all cases: PBM; 200 nM protein, PBS
Details in all cases: dsDNA, one strand shown
HESX1 [1] = molecular target: HESX1 (Homo sapiens, UniProt Q9UBX0 95-180, R165K)
SHOX [2] = molecular target: SHOX (Homo sapiens, UniProt O15266 103-189)
ALX4 = ALX4 (Homo sapiens, UniProt Q9H161 200-286, Q225E)
HESX1 [3] = molecular target: HESX1 (Homo sapiens, UniProt Q9UBX0 95-180)
MSX2 = MSX2 (Homo sapiens, UniProt P35548 130-214, R199I)
ALX1 [4] = molecular target: ALX1 (Homo sapiens, UniProt Q15699 118-204, L144V)
Sequence of ALX1 (Homo sapiens, UniProt Q15699 118-204, L144V) (Q15699 118-204 L144V): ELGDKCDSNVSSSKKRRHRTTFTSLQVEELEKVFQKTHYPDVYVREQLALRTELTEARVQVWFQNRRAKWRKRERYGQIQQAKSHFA

ALX3 [5] = molecular target: ALX3 (Homo sapiens, UniProt O95076 139-225, N203Q)
Sequence of ALX3 (Homo sapiens, UniProt O95076 139-225, N203Q) (O95076 139-225 N203Q): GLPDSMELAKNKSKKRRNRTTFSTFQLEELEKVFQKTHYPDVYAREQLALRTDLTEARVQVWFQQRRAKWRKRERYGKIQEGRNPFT

SHOX [6] = molecular target: SHOX (Homo sapiens, UniProt O15266 103-189, R173C)
Sequence of SHOX (Homo sapiens, UniProt O15266 103-189, R173C) (O15266 103-189 R173C): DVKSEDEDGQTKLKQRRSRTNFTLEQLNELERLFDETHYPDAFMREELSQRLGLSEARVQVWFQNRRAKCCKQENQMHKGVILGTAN

ALX1 [7] = molecular target: ALX1 (Homo sapiens, UniProt Q15699 118-204, L144R)
Sequence of ALX1 (Homo sapiens, UniProt Q15699 118-204, L144R) (Q15699 118-204 L144R): as the sequence (Q15699 118-204 L144V) above, with V27R counted along it

ALX3 [8] = molecular target: ALX3 (Homo sapiens, UniProt O95076 139-225)
Sequence of ALX3 (Homo sapiens, UniProt O95076 139-225) (O95076 139-225): as the sequence (O95076 139-225 N203Q) above, with Q65N counted along it

PROP1 [9] = molecular target: PROP1 (Homo sapiens, UniProt O75360 56-141)
Sequence of PROP1 (Homo sapiens, UniProt O75360 56-141) (O75360 56-141): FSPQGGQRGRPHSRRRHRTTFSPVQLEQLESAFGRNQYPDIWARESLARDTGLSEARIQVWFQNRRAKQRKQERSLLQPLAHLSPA

HESX1 [10] = molecular target: HESX1 (Homo sapiens, UniProt Q9UBX0 95-180, R109Q)
Sequence of HESX1 (Homo sapiens, UniProt Q9UBX0 95-180, R109Q) (Q9UBX0 95-180 R109Q): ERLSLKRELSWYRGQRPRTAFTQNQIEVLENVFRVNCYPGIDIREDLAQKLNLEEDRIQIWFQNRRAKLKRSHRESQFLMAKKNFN

PROP1 [11] = molecular target: PROP1 (Homo sapiens, UniProt O75360 56-141, R99H)
Sequence of PROP1 (Homo sapiens, UniProt O75360 56-141, R99H) (O75360 56-141 R99H): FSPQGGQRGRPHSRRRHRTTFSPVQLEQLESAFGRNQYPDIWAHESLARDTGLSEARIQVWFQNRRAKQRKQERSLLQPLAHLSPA

ALX3 [12] = molecular target: ALX3 (Homo sapiens, UniProt O95076 139-225, L168Q)
Sequence of ALX3 (Homo sapiens, UniProt O95076 139-225, L168Q) (O95076 139-225 L168Q): as the sequence (O95076 139-225 N203Q) above, with L30Q, Q65N counted along it

HESX1 [13] = molecular target: HESX1 (Homo sapiens, UniProt Q9UBX0 95-180, P111T)
Sequence of HESX1 (Homo sapiens, UniProt Q9UBX0 95-180, P111T) (Q9UBX0 95-180 P111T): as the sequence (Q9UBX0 95-180 R109Q) above, with Q15R, P17T counted along it

ALX3 [14] = molecular target: ALX3 (Homo sapiens, UniProt O95076 139-225, L168V)
Sequence of ALX3 (Homo sapiens, UniProt O95076 139-225, L168V) (O95076 139-225 L168V): as the sequence (O95076 139-225 N203Q) above, with L30V, Q65N counted along it

PROP1 [15] = molecular target: PROP1 (Homo sapiens, UniProt O75360 56-141, F88S)
Sequence of PROP1 (Homo sapiens, UniProt O75360 56-141, F88S) (O75360 56-141 F88S): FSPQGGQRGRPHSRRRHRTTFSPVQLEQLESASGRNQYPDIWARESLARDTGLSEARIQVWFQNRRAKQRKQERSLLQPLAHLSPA

HESX1 [16] = molecular target: HESX1 (Homo sapiens, UniProt Q9UBX0 95-180, F115L)
Sequence of HESX1 (Homo sapiens, UniProt Q9UBX0 95-180, F115L) (Q9UBX0 95-180 F115L): as the sequence (Q9UBX0 95-180 R109Q) above, with Q15R, F21L counted along it

ALX1 [17] = molecular target: ALX1 (Homo sapiens, UniProt Q15699 118-204)
Sequence of ALX1 (Homo sapiens, UniProt Q15699 118-204) (Q15699 118-204): as the sequence (Q15699 118-204 L144V) above, with V27L counted along it

ALX3 [18] = molecular target: ALX3 (Homo sapiens, UniProt O95076 139-225, N203S)
Sequence of ALX3 (Homo sapiens, UniProt O95076 139-225, N203S) (O95076 139-225 N203S): as the sequence (O95076 139-225 N203Q) above, with Q65S counted along it

Sequence of HESX1 (Homo sapiens, UniProt Q9UBX0 95-180) (Q9UBX0 95-180): as the sequence (Q9UBX0 95-180 R109Q) above, with Q15R counted along it
Sequence of ALX4 (Q9H161 200-286 Q225E): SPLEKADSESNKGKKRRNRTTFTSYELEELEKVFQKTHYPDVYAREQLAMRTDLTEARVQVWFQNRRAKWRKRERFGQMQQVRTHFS
Sequence of SHOX (Homo sapiens, UniProt O15266 103-189) (O15266 103-189): as the sequence (O15266 103-189 R173C) above, with C71R counted along it
Sequence of MSX2 (P35548 130-214 R199I): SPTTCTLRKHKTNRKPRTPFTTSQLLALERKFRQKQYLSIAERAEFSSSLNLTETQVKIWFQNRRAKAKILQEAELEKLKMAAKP
Sequence of HESX1 (Homo sapiens, UniProt Q9UBX0 95-180, R165K) (Q9UBX0 95-180 R165K): as the sequence (Q9UBX0 95-180 R109Q) above, with Q15R, R71K counted along it

Sequence	binding signal (HESX1 [1])	binding signal (SHOX [2])	binding signal (ALX4)	binding signal (HESX1 [3])	binding signal (MSX2)	binding signal (ALX1 [4])	binding signal (ALX3 [5])	binding signal (SHOX [6])	binding signal (ALX1 [7])	binding signal (ALX3 [8])	binding signal (PROP1 [9])	binding signal (HESX1 [10])	binding signal (PROP1 [11])	binding signal (ALX3 [12])	binding signal (HESX1 [13])	binding signal (ALX3 [14])	binding signal (PROP1 [15])	binding signal (HESX1 [16])	binding signal (ALX1 [17])	binding signal (ALX3 [18])
AGCAATTA	12.6 upbm affinity estimate (log intensity, higher = more binding, comparable within an allelic series)	11.9 upbm affinity estimate (log intensity, higher = more binding, comparable within an allelic series)	13 upbm affinity estimate (log intensity, higher = more binding, comparable within an allelic series)	12.7 upbm affinity estimate (log intensity, higher = more binding, comparable within an allelic series)	13.2 upbm affinity estimate (log intensity, higher = more binding, comparable within an allelic series)	11.6 upbm affinity estimate (log intensity, higher = more binding, comparable within an allelic series)	8.32 upbm affinity estimate (log intensity, higher = more binding, comparable within an allelic series)	9.41 upbm affinity estimate (log intensity, higher = more binding, comparable within an allelic series)	11.3 upbm affinity estimate (log intensity, higher = more binding, comparable within an allelic series)	12.4 upbm affinity estimate (log intensity, higher = more binding, comparable within an allelic series)	11.4 upbm affinity estimate (log intensity, higher = more binding, comparable within an allelic series)	9.19 upbm affinity estimate (log intensity, higher = more binding, comparable within an allelic series)	11.4 upbm affinity estimate (log intensity, higher = more binding, comparable within an allelic series)	10.5 upbm affinity estimate (log intensity, higher = more binding, comparable within an allelic series)	11.1 upbm affinity estimate (log intensity, higher = more binding, comparable within an allelic series)	9.97 upbm affinity estimate (log intensity, higher = more binding, comparable within an allelic series)	7.59 upbm affinity estimate (log intensity, higher = more binding, comparable within an allelic series)	7.88 upbm affinity estimate (log intensity, higher = more binding, comparable within an allelic series)	12.2 upbm affinity estimate (log intensity, higher = more binding, comparable within an allelic series)	8.41 upbm affinity estimate (log intensity, higher = more binding, comparable within an allelic series)
ACTAATTG	13 upbm affinity estimate (log intensity, higher = more binding, comparable within an allelic series)	12.3 upbm affinity estimate (log intensity, higher = more binding, comparable within an allelic series)	13.4 upbm affinity estimate (log intensity, higher = more binding, comparable within an allelic series)	13 upbm affinity estimate (log intensity, higher = more binding, comparable within an allelic series)	13.1 upbm affinity estimate (log intensity, higher = more binding, comparable within an allelic series)	11.9 upbm affinity estimate (log intensity, higher = more binding, comparable within an allelic series)	8.32 upbm affinity estimate (log intensity, higher = more binding, comparable within an allelic series)	9.68 upbm affinity estimate (log intensity, higher = more binding, comparable within an allelic series)	11.5 upbm affinity estimate (log intensity, higher = more binding, comparable within an allelic series)	12.5 upbm affinity estimate (log intensity, higher = more binding, comparable within an allelic series)	11.5 upbm affinity estimate (log intensity, higher = more binding, comparable within an allelic series)	9.82 upbm affinity estimate (log intensity, higher = more binding, comparable within an allelic series)	11.9 upbm affinity estimate (log intensity, higher = more binding, comparable within an allelic series)	10.8 upbm affinity estimate (log intensity, higher = more binding, comparable within an allelic series)	11.6 upbm affinity estimate (log intensity, higher = more binding, comparable within an allelic series)	10.2 upbm affinity estimate (log intensity, higher = more binding, comparable within an allelic series)	7.65 upbm affinity estimate (log intensity, higher = more binding, comparable within an allelic series)	7.98 upbm affinity estimate (log intensity, higher = more binding, comparable within an allelic series)	12.6 upbm affinity estimate (log intensity, higher = more binding, comparable within an allelic series)	8.46 upbm affinity estimate (log intensity, higher = more binding, comparable within an allelic series)
ACAATTAA	12.1 upbm affinity estimate (log intensity, higher = more binding, comparable within an allelic series)	11.6 upbm affinity estimate (log intensity, higher = more binding, comparable within an allelic series)	12.9 upbm affinity estimate (log intensity, higher = more binding, comparable within an allelic series)	12.2 upbm affinity estimate (log intensity, higher = more binding, comparable within an allelic series)	12.8 upbm affinity estimate (log intensity, higher = more binding, comparable within an allelic series)	11.4 upbm affinity estimate (log intensity, higher = more binding, comparable within an allelic series)	8.46 upbm affinity estimate (log intensity, higher = more binding, comparable within an allelic series)	9.44 upbm affinity estimate (log intensity, higher = more binding, comparable within an allelic series)	11.1 upbm affinity estimate (log intensity, higher = more binding, comparable within an allelic series)	12.3 upbm affinity estimate (log intensity, higher = more binding, comparable within an allelic series)	11.2 upbm affinity estimate (log intensity, higher = more binding, comparable within an allelic series)	8.86 upbm affinity estimate (log intensity, higher = more binding, comparable within an allelic series)	11.1 upbm affinity estimate (log intensity, higher = more binding, comparable within an allelic series)	10.4 upbm affinity estimate (log intensity, higher = more binding, comparable within an allelic series)	10.8 upbm affinity estimate (log intensity, higher = more binding, comparable within an allelic series)	9.93 upbm affinity estimate (log intensity, higher = more binding, comparable within an allelic series)	7.71 upbm affinity estimate (log intensity, higher = more binding, comparable within an allelic series)	7.77 upbm affinity estimate (log intensity, higher = more binding, comparable within an allelic series)	12 upbm affinity estimate (log intensity, higher = more binding, comparable within an allelic series)	8.59 upbm affinity estimate (log intensity, higher = more binding, comparable within an allelic series)
CAATTAAA	12.6 upbm affinity estimate (log intensity, higher = more binding, comparable within an allelic series)	12 upbm affinity estimate (log intensity, higher = more binding, comparable within an allelic series)	13.5 upbm affinity estimate (log intensity, higher = more binding, comparable within an allelic series)	12.6 upbm affinity estimate (log intensity, higher = more binding, comparable within an allelic series)	13.1 upbm affinity estimate (log intensity, higher = more binding, comparable within an allelic series)	11.7 upbm affinity estimate (log intensity, higher = more binding, comparable within an allelic series)	8.41 upbm affinity estimate (log intensity, higher = more binding, comparable within an allelic series)	9.46 upbm affinity estimate (log intensity, higher = more binding, comparable within an allelic series)	11.5 upbm affinity estimate (log intensity, higher = more binding, comparable within an allelic series)	12.6 upbm affinity estimate (log intensity, higher = more binding, comparable within an allelic series)	11.6 upbm affinity estimate (log intensity, higher = more binding, comparable within an allelic series)	9.38 upbm affinity estimate (log intensity, higher = more binding, comparable within an allelic series)	11.6 upbm affinity estimate (log intensity, higher = more binding, comparable within an allelic series)	10.7 upbm affinity estimate (log intensity, higher = more binding, comparable within an allelic series)	11.3 upbm affinity estimate (log intensity, higher = more binding, comparable within an allelic series)	10.3 upbm affinity estimate (log intensity, higher = more binding, comparable within an allelic series)	7.64 upbm affinity estimate (log intensity, higher = more binding, comparable within an allelic series)	7.76 upbm affinity estimate (log intensity, higher = more binding, comparable within an allelic series)	12.2 upbm affinity estimate (log intensity, higher = more binding, comparable within an allelic series)	8.55 upbm affinity estimate (log intensity, higher = more binding, comparable within an allelic series)

— article PMC11006913
